Screening results from PubChem.
NadD block – inhibitors of S. aureus NadD, primary screen, biochemical, colorimetric, uHTS | Nicotinate-nucleotide adenylyltransferase NadD (Staphylococcus aureus N315) | purified NadD enzyme, colorimetric absorbance read-out | inhibition, % at 20 µM | actives 0.78% (n = 360,000); in the data active means inhibition above about 26%
aDG glyco act – activators of alpha-DG glycosylation, primary screen, uHTS, Pro5-aDG cells, AlphaScreen | alpha-DG glycosylation AlphaScreen (IIH6); 0% Pro5, 100% B10-LARGE cell signal | activation, % at 10 µM | actives 0.22% (n = 360,000);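 active means activation of at least 8% versus controls, or a plate z-score of at least 8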;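 further: Pro5 are CHO cells carrying HIG-tagged alpha-DG that lacks glycosylation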
TAG inh – inhibitors of triacylglycerol accumulation, primary screen, cell-based, uHTS, fluorescence, H9c2. H9c2 cells, Nile Red lipid (TAG) fluorescence; cells loaded with 200 µM oleic acid. inhibition, % at 12.5 µM. actives 0.66% (n = 230,000). AID 651582, 2012;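 active means pattern-corrected inhibition of lipid staining of at least 50% with the nuclear-stain viability signal not falling by more than 50%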
MPTP inh – mitochondrial permeability transition pore inhibitors, primary screen, biochemical, isolated mouse mitochondria, absorbance; Ca2+ swelling absorbance, 30 min; inhibition, % at 10 µM; actives 1.4% (n = 360,000);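 active means inhibition of 50% or more, scaled per plate between neutral and stimulator controls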
MPTP counter – fluorescence retest of MPTP screen hits in isolated mitochondria, single concentration | membrane potential, Rhodamine 123 fluorescence | shares compounds with MPTP inh | inhibition, % at 10 µM | AID 624504, 2012 | actives 78% (n = 5,000); in the data active means inhibition above about 22%
MPTP swell DR – mitochondrial permeability transition pore inhibitors, dose response, biochemical, absorbance, uHTS hits. shares compounds with MPTP inh. isolated mitochondria swelling. IC50, µM. actives 58% (n = 780). AID 651561, 2012; in the data active means IC50 below about 20 µM
MPTP counter DR – fluorescent counter-screen in isolated mitochondria, dose response, counter-screen for MPTP inhibitor project, biochemical, fluorescence, uHTS hits; shares compounds with MPTP inh; isolated mitochondria counterscreen, fluorescence read-out; IC50, µM; actives 49% (n = 780); in the data active means IC50 below about 80 µM
Hits are given with their value; . = inactive; / = not tested or not shown; + = active, no number. Compounds with a hit are over-represented: about 2.7% of the library has one in this group of screens.

SMILES | NadD block | aDG glyco act | TAG inh | MPTP inh | MPTP counter | others
CCN(CC)c1ccc(C=Nc2ccc(N(C)C)cc2)c(O)c1 | . | . | . | . | /
O=C(Nc1cccc(S(=O)(=O)N2CCOCC2)c1)c1cccc(S(=O)(=O)N2CCCCC2)c1 | . | . | . | . | /
CCCN(CC(=O)Nc1ccc(F)c(F)c1F)C(=O)c1ccc(N2CCCC2=O)cc1 | . | . | . | . | /
Cc1cc(/C=C2\Sc3ccccc3N2C)cc(C)[n+]1CC1CCCO1 (configuration not stated) | . | . | / | 75 | 84
CC(C)COc1ccc(C(=O)Nc2ccccc2[N+](=O)[O-])cc1 | . | . | / | 54 | . | MPTP swell DR=.;MPTP counter DR=.
COc1ccc(NC(=O)c2cccc(S(=O)(=O)Nc3ccc(Br)cc3)c2)cn1 | . | . | / | 96.6 | 80.0
COc1ccc(/C=N/Nc2nnc(-c3ncc[nH]3)c3ccccc23)cc1 | . | . | / | . | /
COc1cc(NC(=O)C(C)(C)C)c(C(=O)OCC(=O)Nc2cc(C)on2)cc1OC | . | . | . | . | /
COc1ccccc1C1CCN(c2cc(O)ccc2[N+](=O)[O-])CC1 | . | . | . | 86 | 78
Cc1ccccc1Nc1nc(N)nc(CSc2nc3ccccc3c(=O)n2C)n1 | . | . | . | 57.2 | 22.1
O=C1CSc2ccc(C(=O)Nc3cccc(S(=O)(=O)Nc4ccc(Br)cc4)c3)cc2N1 | . | . | / | 89.0 | 70.7
O=C(Cc1csc(NC(=O)Nc2cccc(Cl)c2)n1)NC1CCCC1 | . | . | . | 79 | 73
COc1cc(C)ccc1S(=O)(=O)NC(=O)C1(C)CCN1C(=O)Cc1ccc(Cl)cc1Cl (configuration not stated) | . | . | . | . | /
O=C(NNc1ccccc1Br)C(O)(c1cccc(C(F)(F)F)c1)c1cccc(C(F)(F)F)c1 | . | . | / | 95.3 | 74.1
C/C(=C\CNc1ncnc2nc[nH]c12)CO | . | . | / | . | /
O=C(Nc1ccc(-c2nc3ncccc3o2)cc1)c1ccco1 | . | . | . | . | /
Cc1ccc2nc3c(c(Nc4ccc5c(c4)OCCO5)c2c1)CCC3 | . | . | / | 53.7 | 75.7
CCn1c(-c2ccc(C(C)(C)C)cc2)n[nH]c1=S | . | . | . | 69 | . | MPTP swell DR=18;MPTP counter DR=26
CC(C)(C)c1ccc(OCc2ccc(C(=O)N/N=C/c3ccc(O)c(O)c3)cc2)cc1 | 72.0 | . | . | 85.2 | .
O=C(CCNS(=O)(=O)c1ccccc1)OCc1ccc([N+](=O)[O-])cc1 | . | . | . | . | /
CC(C)(c1ccccc1)c1ccc(OCC(O)CNC2CCN(Cc3ccccc3)CC2)cc1 (configuration not stated) | . | . | . | 67.7 | .
COc1ccccc1NC(=S)N1CCCCCC1 | . | . | . | . | /
CS(=O)(=O)NNC(=O)C1Cc2c(ccc3ccccc23)O1 (configuration not stated) | . | . | / | . | /
Cc1ccc(C)c(NCCCCC(=O)O)c1 | . | . | / | . | /
Cc1ccc(CNc2ncnc3cc(Cl)ccc23)cc1 | . | . | / | 87 | 76
SMILES | NadD block | aDG glyco act | TAG inh | MPTP inh | MPTP counter | others
CSCC[C@H](NC(=O)c1ccc(Cl)c([N+](=O)[O-])c1)c1nc2ccccc2[nH]1 | . | . | / | 59 | 83
COc1ccc(/C=N/Nc2nc(-c3cccnc3)nc3ccccc23)cc1OC | . | . | . | . | /
O=C(Nc1cccc2c1[nH]c1ccccc12)C(F)(F)F | . | . | . | 99 | 87
O=C(NCc1cn(-c2ccccc2)nc1-c1ccccc1)c1ccc([N+](=O)[O-])cc1 | . | . | . | 53 | 63
O=C(NNC1=Nc2cccc3cccc1c23)c1ccc(Br)cc1 | . | . | / | 83 | 67
CNC(=S)Nc1ccc(Cc2ccncc2)cc1 | . | . | . | . | /
Cc1ccc(C)c(C(=O)NC(C)CCc2ccccc2)c1 (configuration not stated) | . | . | . | . | /
Cc1cccc(S(=O)(=O)NC(=O)C2(C)CCN2C(=O)c2c(C)noc2C)c1 (configuration not stated) | . | . | . | . | /
Cc1csc(NC(=O)CCC(=O)N(CC(=O)NC2CCCCC2)c2ccccc2)n1 | . | . | / | . | /
CCCCNC(=O)CCC(=O)Nc1ccc2nc(N3CCOCC3)cc(C)c2c1 | . | . | . | . | /
CC(=O)Nc1cccc(-c2ccnc3c2CC(C)(C(=O)Nc2cccc(Oc4ccccc4)c2)O3)c1 (configuration not stated) | . | . | . | . | /
CC(=O)Nc1ccc(S(=O)(=O)Nc2ccc3c(c2)OCCO3)cc1Cl | . | . | . | 79 | 58
COC(=O)C1=C(C)N(Cc2ccccc2)C(=NCc2ccc(OC)cc2)N[C@H]1c1cccc(F)c1 | . | . | . | . | /
COc1ccccc1CNc1nc(NCc2ccccc2)nc2ccsc12 | . | . | . | 74 | 95
COc1ccc(C(CC(=O)O)c2ccc3c(c2)OCO3)cc1 (configuration not stated) | . | . | / | . | /
COc1ccc(OC)c(NC(=O)NCCCCc2ccccc2)c1 | . | . | . | . | /
CCCCCCCCCCCCCCCC[N+](C)(C)CC | . | . | . | . | /
Cc1cc(N2CCN(c3nc4ccccc4s3)CC2)n2ncnc2n1 | . | 4.2 | / | 82 | 73
Cc1cccc2c1-c1sc(C(=O)Nc3cccc([N+](=O)[O-])c3C)cc1CO2 | . | . | / | 75 | 68
CC(OC(=O)CCc1nc2ccccc2c(=O)[nH]1)C(=O)c1ccc(C(C)(C)C)cc1 (configuration not stated) | . | . | / | 96 | 86
Cc1ccccc1NC(=O)Nc1nnc([C@@H]2C[C@H](O)[C@@H](CO)O2)s1 | . | . | . | . | /
c1ccc(CNc2nc(NCc3ccccc3)c3sccc3n2)cc1 | . | . | . | 91 | 104
N#C/C(=C/c1ccc(Sc2nc3ccccc3[nH]2)o1)c1cccc(F)c1 | . | . | / | 85 | 87
Cc1ccc(Nc2nc3nonc3[nH]c2=O)cc1Cl | . | . | . | 91.6 | 99.3
